Results published in PubChem BioAssay (EPA / NIEHS).
Inconclusive results are not listed. The source made the active and inactive calls. Rule for the calls, unless noted: active = hit-call score of the fitted dose curve at least 0.9, where 1 is the maximum; inactive = score below 0.9.

Columns and labels:
[1] = molecular target: Paired box protein Pax-6 (Homo sapiens) (UniProt P26367); experiment: ATG_Pax6_CIS: Attagene CIS-FACTORIAL HepG2 Assay for human Paired Box 6 (PAX6) (AID 2282956); conditions: HepG2 CIS-FACTORIAL PAX6 reporter transcription, RNA readout; actives raise or lower the signal
Chain of Paired box protein Pax-6 (Homo sapiens) (P26367 whole entry, looked up): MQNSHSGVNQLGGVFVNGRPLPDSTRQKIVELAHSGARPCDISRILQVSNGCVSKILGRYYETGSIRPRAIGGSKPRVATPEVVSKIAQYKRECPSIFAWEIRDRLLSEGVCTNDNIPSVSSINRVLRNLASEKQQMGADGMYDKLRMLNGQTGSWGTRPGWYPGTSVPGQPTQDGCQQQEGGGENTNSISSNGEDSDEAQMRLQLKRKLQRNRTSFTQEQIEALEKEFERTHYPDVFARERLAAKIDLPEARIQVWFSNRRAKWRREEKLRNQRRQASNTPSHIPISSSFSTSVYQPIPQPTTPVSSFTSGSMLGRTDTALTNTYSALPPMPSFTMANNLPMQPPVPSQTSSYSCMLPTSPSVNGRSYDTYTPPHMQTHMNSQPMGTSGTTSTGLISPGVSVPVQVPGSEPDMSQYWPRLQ
Outline: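 Values derive from bidirectional curve fitting of reporter mRNA signal relative to DMSO. HepG2 cells bearing transfected cis-regulated MRTUs were exposed for 24 h; transcripts were read by RT-PCR and capillary electrophoresis.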

[2] = ATG_PXRE_CIS: Attagene CIS-FACTORIAL HepG2 Assay for human Pregnane X Receptor Element (PXRE) (AID 2282957); conditions: HepG2 Attagene CIS-FACTORIAL PXRE reporter, mRNA; actives raise or lower the signal
Outline: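 Using HepG2 transfected with multiple reporter transcription units, endogenous factor-driven transcription was scored as reporter mRNA after 24 h exposure.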

[3] = ATG_PPRE_CIS: Attagene CIS-FACTORIAL HepG2 Assay for human Peroxisome Proliferator-activated Response Element (PPRE) (AID 2282958); conditions: HepG2 PPRE cis-element reporter, Attagene transcription factor profiling; actives raise or lower the signal
Outline: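 Endogenous PPRE-driven transcription is measured in HepG2 cells carrying transfected multi-reporter constructs. Reporter transcripts are quantified by RT-PCR, HpaI digestion and capillary electrophoresis 24 h after dosing. DMSO baseline, bidirectional fit.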

[4] = ATG_Sox_CIS: Attagene CIS-FACTORIAL HepG2 Assay for human SRY-box transcription factor (SOX) (AID 2282960); conditions: HepG2 Attagene cis-factorial SOX reporter, mRNA; actives raise or lower the signal
Outline: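 Reporter transcripts, measured by RT-PCR and capillary electrophoresis of labelled fragments, report endogenous SOX transcription factor activity. Transiently transfected human HepG2 cells receive chemical for 24 h; changes in either direction are fitted relative to DMSO.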

[5] = molecular target: Transcription factor Sp1 (Homo sapiens) (UniProt P08047); experiment: ATG_Sp1_CIS: Attagene CIS-FACTORIAL HepG2 Assay for human Specificity Protein 1 (Sp1) (AID 2282961); conditions: HepG2 Sp1 cis-reporter transcription, actives raise or lower the signal
Chain of Transcription factor Sp1 (Homo sapiens) (P08047 whole entry, looked up): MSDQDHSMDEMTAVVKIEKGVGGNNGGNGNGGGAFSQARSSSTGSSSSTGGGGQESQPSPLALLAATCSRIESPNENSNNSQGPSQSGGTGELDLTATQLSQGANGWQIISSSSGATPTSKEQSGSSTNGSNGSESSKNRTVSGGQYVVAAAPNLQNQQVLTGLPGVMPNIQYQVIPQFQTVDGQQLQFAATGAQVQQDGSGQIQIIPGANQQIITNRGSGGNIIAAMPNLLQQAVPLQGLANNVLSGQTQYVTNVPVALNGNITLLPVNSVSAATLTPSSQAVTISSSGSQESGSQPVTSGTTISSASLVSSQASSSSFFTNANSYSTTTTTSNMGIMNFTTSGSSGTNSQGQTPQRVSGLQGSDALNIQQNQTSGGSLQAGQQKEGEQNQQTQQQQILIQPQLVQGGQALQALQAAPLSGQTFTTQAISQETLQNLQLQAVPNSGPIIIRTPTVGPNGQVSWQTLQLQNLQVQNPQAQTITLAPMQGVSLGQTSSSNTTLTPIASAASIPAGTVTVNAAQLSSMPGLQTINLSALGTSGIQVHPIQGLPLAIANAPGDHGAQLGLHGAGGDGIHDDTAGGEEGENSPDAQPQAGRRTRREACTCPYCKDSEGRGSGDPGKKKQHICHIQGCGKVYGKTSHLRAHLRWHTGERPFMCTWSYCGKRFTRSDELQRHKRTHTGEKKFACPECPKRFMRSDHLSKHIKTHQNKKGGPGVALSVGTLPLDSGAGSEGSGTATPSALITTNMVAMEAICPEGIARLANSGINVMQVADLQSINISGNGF
Outline: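 Read-out is reporter transcript level, measured by RT-PCR and fluorescent capillary electrophoresis after 24 h chemical treatment. System: transiently transfected HepG2 cells reporting endogenous transcription factor activity; gain or loss fitted against DMSO baseline.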

[6] = ATG_SREBP_CIS: Attagene CIS-FACTORIAL HepG2 Assay for human Sterol Regulatory Element Binding (SREBP) (AID 2282962); conditions: HepG2 Attagene cis-factorial SREBP reporter, mRNA; actives raise or lower the signal
Outline: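 Values derive from bidirectional curve fitting with DMSO as baseline. The underlying measurement is reporter mRNA from cis-element-regulated units in transiently transfected HepG2, quantified by RT-PCR and capillary electrophoresis after 24 h exposure.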

[7] = molecular target: Signal transducer and activator of transcription 3 (Homo sapiens) (UniProt P40763); experiment: ATG_STAT3_CIS: Attagene CIS-FACTORIAL HepG2 Assay for human Signal Transducer and Activator of Transcription 3 (STAT3) (AID 2282963); conditions: HepG2, Attagene cis-factorial STAT3 reporter transcription; actives raise or lower the signal
Chain of Signal transducer and activator of transcription 3 (Homo sapiens) (P40763 whole entry, looked up): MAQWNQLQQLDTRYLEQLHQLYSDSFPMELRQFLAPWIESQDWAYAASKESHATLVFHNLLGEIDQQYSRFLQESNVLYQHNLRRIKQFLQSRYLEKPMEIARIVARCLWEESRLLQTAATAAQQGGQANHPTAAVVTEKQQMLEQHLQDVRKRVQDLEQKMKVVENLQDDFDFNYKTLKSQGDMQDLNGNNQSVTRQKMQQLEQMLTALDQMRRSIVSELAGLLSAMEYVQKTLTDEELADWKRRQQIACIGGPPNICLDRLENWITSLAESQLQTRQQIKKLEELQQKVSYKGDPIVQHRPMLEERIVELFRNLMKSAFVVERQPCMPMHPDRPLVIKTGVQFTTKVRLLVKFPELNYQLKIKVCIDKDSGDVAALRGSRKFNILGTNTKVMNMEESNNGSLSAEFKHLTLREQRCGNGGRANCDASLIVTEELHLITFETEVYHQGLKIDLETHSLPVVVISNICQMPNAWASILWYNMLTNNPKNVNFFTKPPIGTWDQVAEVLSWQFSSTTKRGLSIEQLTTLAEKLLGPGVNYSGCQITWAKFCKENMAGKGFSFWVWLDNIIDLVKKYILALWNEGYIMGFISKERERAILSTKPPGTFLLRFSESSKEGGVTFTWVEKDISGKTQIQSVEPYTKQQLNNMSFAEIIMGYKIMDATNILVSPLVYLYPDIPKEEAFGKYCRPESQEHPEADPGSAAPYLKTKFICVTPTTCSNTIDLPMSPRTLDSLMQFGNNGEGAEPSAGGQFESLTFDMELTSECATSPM
Outline: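 HepG2, MRTU-transfected, 24 h dosing. RNA → RT → PCR → FAM label → HpaI → CE. Bidirectional fit vs DMSO.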

[8] = ATG_TA_CIS: Attagene CIS-FACTORIAL HepG2 Assay for human TA Basal Promoter (AID 2282964); conditions: HepG2 Attagene CIS-factorial TA basal promoter reporter; actives raise or lower the signal
Outline: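 Transient MRTU transfection of HepG2 preceded 24 h compound exposure. Reporter mRNA levels were then read by RT-PCR with capillary electrophoresis, and this background-control endpoint was fitted bidirectionally to DMSO.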

[9] = ATG_TCF_b_cat_CIS: Attagene CIS-FACTORIAL HepG2 Assay for human T-Cell-Factor with beta-catenin (TCF/b-cat) (AID 2282965); conditions: HepG2 TCF/beta-catenin cis-reporter transcription, actives raise or lower the signal
Outline: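 In this cis-format system, transfected HepG2 cells report endogenous transcription factor activity. Readout after 24 h exposure is reporter transcript abundance from RT-PCR and capillary electrophoresis, analysed for gain or loss of signal versus DMSO.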

[10] = ATG_TAL_CIS: Attagene CIS-FACTORIAL HepG2 Assay for human TAL Basal Promoter (AID 2282966); conditions: HepG2 Attagene cis-factorial TAL promoter reporter; actives raise or lower the signal;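 note: background control endpoint measuring basal TAL promoter reporter mRNA not a specific factor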
Outline: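 After 24 hours of chemical exposure, transfected HepG2 cells yielded RNA that was converted to 6-FAM-labelled, HpaI-digested reporter fragments for capillary electrophoresis. Values derive from bidirectional fitting against DMSO controls.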

[11] = ATG_TGFb_CIS: Attagene CIS-FACTORIAL HepG2 Assay for human Transforming Growth Factor (TGF) (AID 2282967); conditions: HepG2 Attagene CIS TGFb reporter, mRNA transcription; actives raise or lower the signal
Outline: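 After a 24-hour incubation with compound, transfected HepG2 cells were lysed for RNA; reporter cDNA was amplified, fluorescently end-labeled and separated by CE. DMSO served as baseline for bidirectional fits.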

[12] = ATG_VDRE_CIS: Attagene CIS-FACTORIAL HepG2 Assay for human Vitamin D Receptor Element (VDRE) (AID 2282968); conditions: HepG2 VDRE cis-reporter transcription, actives raise or lower the signal
Outline: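 Steps: transfect HepG2 with multiple reporter transcription units; dose chemicals 24 h; isolate RNA; RT-PCR; label with 6-FAM primer extension; HpaI digest; capillary electrophoresis. Curves fitted both directions against DMSO.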

[13] = molecular target: Nuclear receptor subfamily 1 group I member 3 (Homo sapiens) (UniProt Q14994); experiment: ATG_CAR_TRANS: Attagene TRANS-FACTORIAL HepG2 Assay for human Constitutive Androstane Receptor (CAR) (AID 2282969; active = hit-call score of the fitted dose curve at least 0.9, where 1 is the maximum;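 note: activators raise reporter mRNA above DMSO so AC50 marks induction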); conditions: HepG2 Attagene TRANS-FACTORIAL CAR reporter
Chain of Nuclear receptor subfamily 1 group I member 3 (Homo sapiens) (Q14994 whole entry, looked up, the tested form may be a part): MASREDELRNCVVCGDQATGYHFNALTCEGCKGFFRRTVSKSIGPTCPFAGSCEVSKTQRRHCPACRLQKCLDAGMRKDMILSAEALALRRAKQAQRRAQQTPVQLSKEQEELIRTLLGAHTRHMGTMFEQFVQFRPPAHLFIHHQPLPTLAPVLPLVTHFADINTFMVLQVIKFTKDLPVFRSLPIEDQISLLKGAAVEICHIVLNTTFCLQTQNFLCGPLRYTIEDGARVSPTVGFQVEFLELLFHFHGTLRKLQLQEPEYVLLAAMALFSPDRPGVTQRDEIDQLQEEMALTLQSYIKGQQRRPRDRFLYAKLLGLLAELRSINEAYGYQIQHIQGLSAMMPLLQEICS
Outline: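 Steps: transient transfection of HepG2 with multiple GAL4-UAS reporter units; 24 h compound incubation; RNA isolation, RT-PCR, 6-FAM primer extension, HpaI digest; capillary electrophoresis. Gain-of-signal relative to DMSO negative control.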

[14] = molecular target: Estrogen receptor (Homo sapiens) (UniProt P03372); experiment: ATG_ERa_TRANS: Attagene TRANS-FACTORIAL HepG2 Assay for human Estrogen Receptor alpha (ERa) (AID 2282970; active = hit-call score of the fitted dose curve at least 0.9, where 1 is the maximum); conditions: HepG2 Attagene TRANS ERa GAL4 reporter, mRNA
Chain of Estrogen receptor (Homo sapiens) (P03372 whole entry, looked up, the tested form may be a part): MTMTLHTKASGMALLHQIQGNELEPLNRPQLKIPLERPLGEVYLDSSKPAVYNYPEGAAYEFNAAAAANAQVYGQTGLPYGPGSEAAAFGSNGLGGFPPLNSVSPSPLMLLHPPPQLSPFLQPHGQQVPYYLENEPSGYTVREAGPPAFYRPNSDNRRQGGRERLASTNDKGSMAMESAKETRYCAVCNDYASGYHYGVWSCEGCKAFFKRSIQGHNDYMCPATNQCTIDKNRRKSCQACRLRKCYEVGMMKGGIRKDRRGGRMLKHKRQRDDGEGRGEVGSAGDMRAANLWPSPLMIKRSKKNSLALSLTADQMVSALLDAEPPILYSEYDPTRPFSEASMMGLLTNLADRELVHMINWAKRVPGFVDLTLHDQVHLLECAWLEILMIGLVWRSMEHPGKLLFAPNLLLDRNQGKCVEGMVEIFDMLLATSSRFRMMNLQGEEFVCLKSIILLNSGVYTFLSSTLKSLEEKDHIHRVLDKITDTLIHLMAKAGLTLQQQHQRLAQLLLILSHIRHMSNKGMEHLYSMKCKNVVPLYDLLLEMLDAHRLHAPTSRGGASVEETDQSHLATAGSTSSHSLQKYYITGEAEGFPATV
Outline: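 Liver-derived HepG2 cells expressing chimeric nuclear receptor-Gal4 proteins from transient transfection were exposed for 24 hours. Gain of reporter mRNA signal versus DMSO, read by capillary electrophoresis of FAM-labelled PCR products, was recorded.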

[15] = molecular target: Steroid hormone receptor ERR1 (Homo sapiens) (UniProt P11474); experiment: ATG_ERRa_TRANS: Attagene TRANS-FACTORIAL HepG2 Assay for human Estrogen-Related Receptor alpha (ERRa) (AID 2282971; active = hit-call score of the fitted dose curve at least 0.9, where 1 is the maximum); conditions: HepG2 Attagene TRANS reporter, ERRa transactivation
Chain of Steroid hormone receptor ERR1 (Homo sapiens) (P11474 whole entry, looked up, the tested form may be a part): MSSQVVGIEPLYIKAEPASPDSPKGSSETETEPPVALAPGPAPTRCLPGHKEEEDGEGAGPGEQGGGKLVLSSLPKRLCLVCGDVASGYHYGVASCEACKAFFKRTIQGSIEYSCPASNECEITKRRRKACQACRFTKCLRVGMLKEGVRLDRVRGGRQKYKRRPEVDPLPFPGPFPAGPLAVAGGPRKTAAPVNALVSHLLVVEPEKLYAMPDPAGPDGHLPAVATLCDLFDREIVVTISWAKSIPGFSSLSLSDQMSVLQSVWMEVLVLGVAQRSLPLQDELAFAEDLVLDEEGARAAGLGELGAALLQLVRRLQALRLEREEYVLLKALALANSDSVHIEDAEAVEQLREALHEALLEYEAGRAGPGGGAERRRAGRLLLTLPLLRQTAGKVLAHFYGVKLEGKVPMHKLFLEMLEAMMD
Outline: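 Reporter transcript induction was quantified by RT-PCR and capillary electrophoresis of FAM-labelled, HpaI-cut products after 24 h treatment of HepG2 cells carrying transiently transfected GAL4-UAS reporter units and an exogenous ERRa-Gal4 fusion; activity scored as increase over DMSO.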

[16] = molecular target: X-box-binding protein 1 (Homo sapiens) (UniProt P17861); experiment: ATG_Xbp1_CIS: Attagene CIS-FACTORIAL HepG2 Assay for human X-box Binding Protein 1 (XBP1) (AID 2282972); conditions: HepG2 XBP1 cis-element reporter, Attagene multiplex; actives raise or lower the signal
Chain of X-box-binding protein 1 (Homo sapiens) (P17861 whole entry, looked up): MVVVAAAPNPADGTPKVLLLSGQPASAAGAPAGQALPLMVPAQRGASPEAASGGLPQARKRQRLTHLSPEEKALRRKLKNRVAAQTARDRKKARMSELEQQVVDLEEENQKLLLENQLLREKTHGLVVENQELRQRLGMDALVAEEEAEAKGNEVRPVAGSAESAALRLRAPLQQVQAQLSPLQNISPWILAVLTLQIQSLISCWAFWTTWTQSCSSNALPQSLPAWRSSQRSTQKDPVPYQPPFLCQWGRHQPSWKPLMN
Outline: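 Human hepatoma HepG2, cis-element reporter system, 24 h treatment; mRNA quantified by RT-PCR/CE fluorescence; fit relative to DMSO.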

[17] = ATG_M_19_TRANS: Attagene TRANS-FACTORIAL HepG2 Assay for M19 Transcription Factor (Internal Marker) (AID 2282974; active = hit-call score of the fitted dose curve at least 0.9, where 1 is the maximum); conditions: HepG2 Attagene TRANS-FACTORIAL M19 internal marker reporter
Outline: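 Background-control readout: after 24 h chemical exposure of transfected HepG2 carrying GAL4-driven reporter units, RNA was reverse-transcribed, amplified, fluorescently labeled and sized by capillary electrophoresis; gain-of-signal fit against DMSO.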

[18] = ATG_GAL4_TRANS: Attagene TRANS-FACTORIAL HepG2 Assay for GAL4 (Internal Marker) (AID 2282976; active = hit-call score of the fitted dose curve at least 0.9, where 1 is the maximum); conditions: HepG2 Attagene TRANS GAL4 internal marker reporter
Outline: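 First, HepG2 cells were transfected with reporter units under GAL4-UAS control. Next, they were treated with chemical for 24 h. Finally, RNA was reverse-transcribed, PCR-amplified, FAM-labelled and resolved by capillary electrophoresis, with induction scored against DMSO.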

[19] = ATG_RORE_CIS: Attagene CIS-FACTORIAL HepG2 Assay for human RAR-related Orphan Receptor Element (RORE) (AID 2282959); conditions: HepG2 Attagene cis-factorial RORE reporter, mRNA; actives raise or lower the signal
Outline: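 RORE reporter transcripts reflecting endogenous factor activity were read after 24 h compound exposure of transfected HepG2 cells, using reverse transcription, PCR, fluorescent labelling and capillary electrophoresis sizing. Gain or loss fitted against DMSO.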

Measured: AC50

CCCCCC=O
inactive: [1] | [2] | [3] | [4] | [5] | [6] | [7] | [8] | [9] | [10] | [11] | [12] | [13] | [14] | [15] | [16] | [17] | [18]

FC(F)(Br)C(F)(F)C(F)(F)C(F)(F)C(F)(F)C(F)(F)Br
active: [14] 7.26 µM
inactive: [1] | [2] | [3] | [19] | [5] | [6] | [7] | [8] | [9] | [10] | [11] | [12] | [13] | [16] | [18]

COC(OC(C)=O)c1ccccc1 (centres undefined)
inactive: [1] | [2] | [3] | [19] | [5] | [6] | [7] | [8] | [9] | [10] | [11] | [12] | [13] | [14] | [15] | [16] | [17]

O=S(=O)(OCC(F)F)C(F)(F)F
inactive: [1] | [2] | [3] | [19] | [5] | [6] | [7] | [8] | [9] | [10] | [11] | [12] | [14] | [15] | [16] | [17] | [18]

CCC(=O)OCCc1ccccc1
inactive: [1] | [2] | [3] | [19] | [4] | [6] | [7] | [8] | [9] | [10] | [11] | [12] | [13] | [14] | [16] | [17] | [18]

Nc1ccc([N+](=O)[O-])cc1O
inactive: [1] | [2] | [3] | [19] | [6] | [7] | [8] | [9] | [10] | [11] | [12] | [13] | [14] | [16] | [17] | [18]

Nc1ccc(S(=O)(=O)Nc2nccs2)cc1
inactive: [1] | [2] | [3] | [4] | [5] | [6] | [7] | [8] | [9] | [10] | [11] | [12] | [14] | [15] | [16] | [17] | [18]

CC(=O)Nc1ccc(N=Nc2cc(C)ccc2O)cc1
inactive: [1] | [19] | [4] | [6] | [7] | [8] | [9] | [10] | [13] | [14] | [15] | [16]
active: [2] 19.5 µM | [3] 39.6 µM | [11] 11.6 µM | [12] 13.6 µM
